# Sfp inh: inhibitors of Bacillus subtilis Sfp phosphopantetheinyl transferase; Biochemical Sfp PPTase activity, qHTS; Potency, µM, for the others: largest response in the series, negative = inhibition, hits mostly inhibitors; 310,000 compounds, 3.5% hits;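 further: the enzyme is Sfp with the accession as filed and its product quenches rhodamine fluorescence; potency means the concentration at half of the fitted maximal effect; 0% = enzyme reaction without inhibitor and -100% = no enzyme wells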
#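 Buffer: 50 mM Hepes-Na pH 7.6, 10 mM MgCl2, 0.01% Nonidet P-40, 0.01% BSA. Enzyme 15 nM, pre-exposed to compound 15 min; substrates then added and fluorescence change tracked over 30 min.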
# Tau fibril FP: tau fibrillization inhibition (FP). P10636. K18 P301L tau heparin fibrillization, Alexa594 FP, 6 h. Potency, µM (top dose mostly 57.7 µM), for inactives: at the top dose activity, negative = inhibition, actives largely listed as inhibitors. 280,000 compounds, 0.39% hits; further: potency means the concentration at half of the fitted maximal effect; nearly all actives have a fitted effect of over 55% in size
# Target sequence (P10636 561-689 P618L limits assumed): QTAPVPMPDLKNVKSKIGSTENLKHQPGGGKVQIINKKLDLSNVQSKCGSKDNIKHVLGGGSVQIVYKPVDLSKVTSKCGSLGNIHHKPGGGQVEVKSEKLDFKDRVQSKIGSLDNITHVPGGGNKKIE
#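 Heparin (20 uM) drove fibril formation of recombinant tau K18 P301L, 15 uM unlabeled with 0.24 uM Alexa 594 label, for 6 hr at 37 C in 100 mM sodium acetate pH 7. Fluorescence polarization (555/632 nm) read 1 hr after 30 uM ThT.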
# Tau fluor cs: counter-screen for tau fibril formation inhibitors; tau K18 P301L Alexa594 fluorescence, heparin fibrillization; Potency, µM (series often up to 57.7 µM), for the others: top-dose activity change, negative = decrease; 280,000 compounds, 0.93% hits; AID 1463; further: potency means the concentration at half of the fitted maximal effect; nearly all actives have a fitted effect of over 55% in size
#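 Human tau K18 P301L (15 uM unlabeled, 0.24 uM Alexa 594-labeled) in 100 mM sodium acetate pH 7 with 20 uM heparin, 6 hr at 37 C. ThT 30 uM added, 1 hr ambient; Alexa 594 FP and total fluorescence read at 555/632 nm.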
# Coupling enz: counter-screen for Giardia aldolase inhibitors: coupling enzyme system; 290,000 compounds, 0.67% hits; activity change, negative = inhibition, % at 58.2 µM, hits read low; AID 2472; coupling enzyme system counterscreen, AmpLite Red fluorescence; in the data active means activity change below about -30%
#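 Counterscreen lacking aldolase: glyceraldehyde-3-phosphate coupling-enzyme reagent preincubated 10 min at RT with compound (at 57.5 uM final), then substrate/coupling system with AmpLite Red added; fluorescence read at 525/598 nm after 20 min RT.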
# JMJD2E inh: inhibitors of human JMJD2E histone demethylase | Potency, µM (titrated, usually from 57.1 µM), inactives show top-dose activity change, negative = inhibition, hits mostly inhibitors | 230,000 compounds, 1.6% hits | B2RXH2 | JMJD2E catalytic domain, FDH-coupled NADH fluorescence (FDH is formaldehyde dehydrogenase) | AID 2147; active means well fitted inhibition curve with a large enough effect, not every such curve was filed as active; inconclusive means small, poorly fitted or top-dose-only effect, or another doubt; inactive means no such curve, though single readings can be large or run the other way;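 further: potency means the concentration at half of the fitted maximal effect; 0% = wells with enzyme and -100% = buffer wells without enzyme; nearly all actives have a fitted effect of over 50% in size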
# Target sequence (B2RXH2 1-337 limits assumed): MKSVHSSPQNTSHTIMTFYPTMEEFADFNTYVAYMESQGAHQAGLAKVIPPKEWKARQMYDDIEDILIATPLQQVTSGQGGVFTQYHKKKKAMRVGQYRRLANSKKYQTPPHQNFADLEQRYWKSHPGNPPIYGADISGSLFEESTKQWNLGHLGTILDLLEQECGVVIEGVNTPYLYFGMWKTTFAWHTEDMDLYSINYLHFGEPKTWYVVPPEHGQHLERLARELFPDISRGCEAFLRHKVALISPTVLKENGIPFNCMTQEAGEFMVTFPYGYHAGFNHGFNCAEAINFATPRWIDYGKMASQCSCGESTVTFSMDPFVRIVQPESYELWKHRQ
# Tau ThT inhib: blocks human tau fibril formation measured by thioflavin T. Potency, µM (doses to about 57.4 µM), for inactives: at the highest dose activity, negative = inhibition, usual class: inhibitors. P10636. recombinant tau K18 P301L (four-repeat tau fragment), heparin-induced fibrillization, ThT fluorescence. 270,000 compounds, 2.1% hits. AID 1460; further: potency means the concentration at half of the fitted maximal effect; nearly all actives have a fitted effect of over 55% in size
#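 Recombinant human tau K18 fragment […] carrying P301L, 15 uM unlabeled plus 0.24 uM Alexa 594-labeled, was fibrillized with 20 uM heparin in 100 mM sodium acetate pH 7 for 6 hr at 37 C; 30 uM ThT fluorescence read after 1 hr.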
# Starred values were filed as active, the others as inactive; ? = inconclusive; . = no result shown; [ ] = dose if it differs, or a comment. In the library only some 5.3% were active in any assay of this set; here they are far more common. Unless noted, the call rests on the fitted dose curve; in most records, active means well fitted curve in the direction sought with a large enough effect; inconclusive means small, poorly fitted or top-dose-only effect, or another doubt; inactive means no such curve, though single readings can be large; an effect the other way counts as inactive or inconclusive. Unless noted, on the % scale 0 is the no-effect control and ±100 the full control effect.
SMILES,Sfp inh,Tau fibril FP,Tau fluor cs,Coupling enz,JMJD2E inh,Tau ThT inhib
O=C(CNc1cccc2ccccc12)N/N=C/c1ccc(C(=O)O)cc1,2%,10%,-18%,1,-5%,?
Cc1cc(SCC(=O)NC(=O)NCc2ccco2)nc2c(C)cccc12,10µM*,?,-14%,5,-23%,?
CC(C)(C)NC(=O)C(=O)NNC(=O)c1ccco1,79µM*,-3%,6%,2,-10%,-1%
CCc1ccc(NC(=O)N2CC=C(c3c[nH]c4ccccc34)CC2)cc1,.,-1%,13µM*[quencher],.,.,7.1µM*
O=C(Nc1ccc(CN2CCOCC2)cc1)c1ccco1,7%,.,.,1,.,.
Cc1[nH]c2ccccc2c1CC#N,4%,-3%,0%,-1,1%,3%
Cc1cc(SCC(N)=O)nc(SCC(=O)c2ccccc2)n1,45µM*,-2%,-3%,8,0%,-1%
Cc1nn(-c2nnc(C)c(=O)[nH]2)c(C)c1SCC(=O)Nc1ccc(F)cc1,32µM*,-6%,2%,4,0%,2%
O=C(O)COc1ccc(-c2nc(-c3ccccc3)c(-c3ccccc3)[nH]2)cc1,18%,.,.,0,.,.
CCOc1ccc(C2=C(C(C)=O)Sc3nnc(C)n3N2C(C)=O)cc1,.,?,-17%,.,.,?
COc1cccc(/C=N/NC(=O)N/N=C/c2cccc(OC)c2O)c1O,7%,.,.,0,.,.
O=c1[nH]c2ccc(Cl)cc2c(-c2ccccc2)c1SC(=S)N1CCOCC1,11µM*,13%,-29%,1,-8%,-16%
COc1cc(C(=S)N2CCOCC2)cc(OC)c1OS(=O)(=O)c1ccc(NC(C)=O)cc1,3%,-4%,-5%,7,-5%,-9%
COc1ccccc1-n1c(SCC(=O)N2CCc3ccccc32)nc2c(c1=O)SCC2,79µM*,-4%,11%,-5,-14%,4%
Cc1ccc(CN2C(=O)C(O)(CC(=O)c3ccc(C)cc3)c3ccccc32)cc1 (stereo not given),.,2%,-15%,.,.,?
COc1ccc(NC(=O)c2oc3ccccc3c2NC(=O)C2CCCCC2)c(OC)c1,.,-3%,-28%,.,.,3%
CN(C)C(=S)Nc1cccc(-c2n[nH]c(=S)o2)c1,-46%,-10%,-5%,3,?,-6%
CCNC(=S)NC(=NCc1cccnc1)Nc1nc(C)cc(C)n1,25µM*,.,.,1,.,.
COC(=O)c1c(-c2cccs2)csc1NC(=O)COc1c(C)ccc(C)c1C,.,?,-19%,.,.,20µM*
CCOc1ccc(NC(=O)CC2C(=O)N(c3cccc(C)c3)C(=O)N2CCC2=CCCCC2)cc1 (stereo not given),.,-15%,?,.,.,-13%
CCN(CC)c1ccc(/C=N/NC(=O)c2ccc3nc[nH]c3c2)c(O)c1,-14%,3%,14µM*[quencher],-7,?,.
O=c1[nH]c(=O)n(Cc2ccccc2)c2nc(-c3ccco3)cc(C(F)(F)F)c12,-7%,3%,-5%,3,?,-15%
COC(=O)C1=CN(c2ccc(F)cc2)C=C(C(=O)OC)C1c1ccc([N+](=O)[O-])cc1,-4%,.,.,-1,.,.
CC(=O)Nc1ccc(C2Sc3ccccc3NC3=C2C(=O)c2ccccc23)cc1 (stereo not given),.,?,11µM*[quencher],.,.,?
C/C=C/C(=O)[C@@H](C)[C@@H](/C=C/C[Si](C)(C)C)c1ccccc1,-9%,.,.,-3,.,.

# Screening results as filed in PubChem BioAssay.
